Test results: PubChem BioAssay (Tox21)
Several values for one entry are separate records, joined by “and”; a condition that tells them apart may be missing. Equal entries are not always repeated. Results filed as inconclusive are left out. A structure can be active in one record and inactive in another. Activity calls are given as the source filed them. Unless noted, calls come from the whole dose curve; as a rule, active = well fitted curve in the direction sought with a large enough effect in the repeat runs; inconclusive = weak or mixed curves; inactive = no such curve, though single readings can be large; an effect the other way counts as inactive or inconclusive.

What was measured:
[1] = qHTS assay to test for compound auto fluorescence at 535 nm (green) in HEK293 cells (AID 720680)
[2] = qHTS assay to test for compound auto fluorescence at 460 nm (blue) in HEK293 cell free culture (AID 720681)
Method in brief: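 Blue fluorescence (Ex 405/Em 460 nm, triamterene-equivalent) was read immediately after pin transfer of compound or DMSO into medium (DMEM, 10% FBS) without cells.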

[3] = qHTS assay to test for compound auto fluorescence at 535 nm (green) in HEK293 cell free culture (AID 720682)
Method in brief: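 Green-channel intensity (Ex/Em 485/535 nm) was recorded from compound-treated wells containing only DMEM with 10% FBS. Fluorescein provided the equivalency standard.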

[4] = qHTS assay to test for compound auto fluorescence at 590 nm (red) in HEK293 cell free culture (AID 720683)
Method in brief: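 Red-channel autofluorescence of compounds in culture medium (DMEM, 10% FBS), no cells, measured at 540/590 nm. Rose Bengal sodium is the reference fluorophore for equivalence.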

[5] = qHTS assay to test for compound auto fluorescence at 590 nm (red) in HepG2 cell free culture (AID 720684)
Method in brief: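 No cells present: MEM + 10% FBS only. Compound pinned in, red label read (540/590 nm). Activity = fluorescence equivalent to Rose Bengal sodium.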

[6] = qHTS assay to test for compound auto fluorescence at 460 nm (blue) in HepG2 cell free culture (AID 720685)
Method in brief: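 Cell-free plates of MEM plus 10% FBS received 23 nL compound or DMSO vehicle; blue-channel (405/460 nm) intensity scored against triamterene as reference fluorophore.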

[7] = qHTS assay to test for compound auto fluorescence at 535 nm (green) in HepG2 cell free culture (AID 720686)
[8] = qHTS assay to test for compound auto fluorescence at 460 nm (blue) in HepG2 cells (AID 720687)
Method in brief: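 Blue-channel autofluorescence (Ex/Em 405/460 nm, triamterene-equivalent) was measured after 1 hr compound exposure at 37 C, 5% CO2. Cells were HepG2, plated overnight at 37 C in MEM plus 10% FBS.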

[9] = qHTS assay to identify small molecule antagonists of the glucocorticoid receptor (GR) signaling pathway - cell viability counter screen (AID 720693); note: nearly all actives have a fitted effect of over 55% in size; note: potency is the fitted concentration of half-maximal effect
[10] = qHTS assay for identifying genotoxic compounds that show differential cytotoxicity against isogenic chicken DT40 cell lines with known DNA damage response pathways - wild type cell line (AID 743012); note: nearly all actives have a fitted effect of over 60% in size; note: potency is the fitted concentration of half-maximal effect
Method in brief: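 Viability of DNA repair-proficient chicken DT40 cells was assessed by CellTiter-Glo luminescence following 40 h compound exposure at 37 C/5% CO2.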

[11] = qHTS assay for identifying genotoxic compounds that show differential cytotoxicity against isogenic chicken DT40 cell lines with known DNA damage response pathways - Rev3 mutant cell line (AID 743014); note: nearly all actives have a fitted effect of over 55% in size; note: potency is the fitted concentration of half-maximal effect
[12] = qHTS assay to identify small molecule antagonists of the androgen receptor (AR) signaling pathway - cell viability counter screen (AID 743033; note: nearly all actives have a fitted effect of over 45% in size; note: potency is the fitted concentration of half-maximal effect)
[13] = qHTS assay to identify small molecule antagonists of the androgen receptor (AR) signaling pathway using the MDA cell line - cell viability counter screen (AID 743041; note: nearly all actives have a fitted effect of over 45% in size; note: potency is the fitted concentration of half-maximal effect)
Method in brief: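 Using the breast carcinoma line MDA-kb2 AR-luc, test chemicals were co-incubated with R1881 for 16 h; CellTiter-Fluor reagent, added at 15.5 h, provided a fluorescence measure of live cells.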

[14] = qHTS assay for identifying genotoxic compounds that show differential cytotoxicity against isogenic chicken DT40 cell lines with known DNA damage response pathways - Rad54/Ku70 mutant cell line (AID 743015); note: nearly all actives have a fitted effect of over 60% in size; note: potency is the fitted concentration of half-maximal effect
[15] = molecular target: Androgen receptor (Homo sapiens) (UniProt P10275); assay: qHTS assay to identify small molecule antagonists of the androgen receptor (AR) signaling pathway (AID 743035; active = well fitted inhibition curve with a large enough effect in the signal ratio in the repeat runs, not every such curve was filed as active; the % refers to the signal ratio; note: potency is the fitted concentration of half-maximal effect)
Androgen receptor (Homo sapiens), sequence (P10275 whole entry, looked up): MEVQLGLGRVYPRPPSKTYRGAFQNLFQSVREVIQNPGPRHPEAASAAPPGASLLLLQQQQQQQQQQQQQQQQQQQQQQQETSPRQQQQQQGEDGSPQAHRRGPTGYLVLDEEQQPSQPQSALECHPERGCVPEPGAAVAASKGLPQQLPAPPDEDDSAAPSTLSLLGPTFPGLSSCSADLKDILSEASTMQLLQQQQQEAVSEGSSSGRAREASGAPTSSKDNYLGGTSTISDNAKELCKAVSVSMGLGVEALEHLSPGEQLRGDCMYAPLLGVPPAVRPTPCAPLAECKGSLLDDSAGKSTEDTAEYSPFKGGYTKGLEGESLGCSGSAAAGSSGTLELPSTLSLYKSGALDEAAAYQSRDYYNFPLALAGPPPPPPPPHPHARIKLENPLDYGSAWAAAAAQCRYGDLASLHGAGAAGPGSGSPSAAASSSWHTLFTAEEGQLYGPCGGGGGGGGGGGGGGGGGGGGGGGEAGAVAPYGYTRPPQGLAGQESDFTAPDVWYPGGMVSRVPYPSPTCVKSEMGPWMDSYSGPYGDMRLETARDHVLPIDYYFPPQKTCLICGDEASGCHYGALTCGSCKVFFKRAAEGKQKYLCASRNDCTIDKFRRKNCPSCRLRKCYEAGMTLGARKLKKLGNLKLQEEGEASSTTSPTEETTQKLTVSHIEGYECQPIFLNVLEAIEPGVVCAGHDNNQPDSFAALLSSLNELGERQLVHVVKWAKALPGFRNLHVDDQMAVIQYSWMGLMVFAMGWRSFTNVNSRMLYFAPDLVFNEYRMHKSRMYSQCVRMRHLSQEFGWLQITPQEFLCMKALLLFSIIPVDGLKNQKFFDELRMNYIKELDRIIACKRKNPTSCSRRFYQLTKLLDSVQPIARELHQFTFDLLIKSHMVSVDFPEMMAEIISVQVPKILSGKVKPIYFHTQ
Method in brief: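 Reporter HEK293 cells were exposed to compounds and R1881 overnight (16 h, 37C); beta-lactamase activity was then quantified by FRET fluorescence.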

[16] = molecular target: Androgen receptor (Homo sapiens) (UniProt P10275); assay: qHTS assay to identify small molecule agonists of the androgen receptor (AR) signaling pathway (AID 743036; active = well fitted activation curve with a large enough effect in the signal ratio in the repeat runs, with a control signal flat, not every such curve was filed as active; the % refers to the signal ratio)
Method in brief: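 Cell-based FRET reporter assay: HEK293 line with a UAS-beta-lactamase construct, compounds added in DMSO, 16 h exposure at 37C, then 2 h substrate step at room temperature and fluorescence intensity read.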

[17] = molecular target: Androgen receptor (Homo sapiens) (UniProt P10275); assay: qHTS assay to identify small molecule agonists of the androgen receptor (AR) signaling pathway using the MDA cell line (AID 743040; note: nearly all actives have a fitted effect of over 20% in size)
Method in brief: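 Stable MMTV-luciferase reporter in MDA-kb2 cells; note the promoter carries GR as well as AR response elements. 16 h compound treatment, 37C, 0% CO2; ONE-Glo luminescence endpoint.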

[18] = molecular target: Androgen receptor (Homo sapiens) (UniProt P10275); assay: qHTS assay to identify small molecule antagonists of the androgen receptor (AR) signaling pathway using the MDA cell line (AID 743042; note: nearly all actives have a fitted effect of over 55% in size; note: potency is the fitted concentration of half-maximal effect)
Method in brief: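 Antagonist mode: compounds plus R1881 agonist added to MDA-kb2 AR-luc cells, incubated 16 h at 37C. Luciferase reporter luminescence quantified, with multiplexed CellTiter-Fluor readout for cell viability.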
% is set by controls: 0 for no effect and ±100 for the full control effect.

CCCCn1cc[n+](C)c1.[Cl][Fe-]([Cl])([Cl])[Cl]
inactive: outcome [1] | Potency [2] | outcome [3] | outcome [4] | outcome [5] | Potency [6] | Potency [7] | Potency [8] | Potency [9] | Potency [10] | Potency [11] | Potency [12] | Potency [13]

COc1ccc2c(c1OC)C(=O)O[C@@H]2[C@H]1c2cc3c(cc2CCN1C)OCO3
inactive: outcome [1] | Potency [2] | outcome [3] | outcome [4] | outcome [5] | Potency [6] | Potency [7] | Potency [8] | Potency [9] | Potency [10] | Potency [14] | Potency [12] | Potency [15] | outcome [16] | outcome [17] | Potency [13] | Potency [18]

CN1[C@@H]2CC[C@H]1CC(O)C2 (stereo partly specified)
inactive: outcome [1] | Potency [2] | outcome [3] | outcome [4] | outcome [5] | Potency [6] | Potency [7] | Potency [8] | Potency [9] | Potency [10] | Potency [11] | Potency [14] | Potency [12] | Potency [13]

CCCCn1cc[n+](C)c1 (tested in a mixture with another compound)
inactive: outcome [1] | Potency [2] | outcome [3] | outcome [4] | outcome [5] | Potency [6] | Potency [7] | Potency [8] | Potency [9] | Potency [10] | Potency [11] | Potency [14] | Potency [12] | Potency [13]

O=Cc1ccccc1
inactive: outcome [1] | Potency [2] | outcome [3] | outcome [4] | outcome [5] | Potency [6] | Potency [7] | Potency [8] | Potency [9] | Potency [10] | Potency [11] | Potency [14] | Potency [12]

CCCC[N+]1(C)CCCC1 (tested in a mixture with another compound)
inactive: outcome [1] | Potency [2] | outcome [3] | outcome [4] | outcome [5] | Potency [6] | Potency [7] | Potency [8] | Potency [9] | Potency [10] | Potency [11] | Potency [14] | Potency [12] | Potency [13]

COc1ccc(Cc2nccc3cc(OC)c(OC)cc23)cc1OC
inactive: fluorescence, % of fluorescein [1] -0.0425% [at 18.6 µM] | fluorescence, % of fluorescent control [2] -0.0156% [at 18.6 µM] | activity change [3] -0.0465% [at 18.6 µM] | fluorescence, % of fluorescent control [4] -0.0177% [at 18.6 µM] | fluorescence, % of Rose Bengal [5] -0.262% [at 18.6 µM] | fluorescence, % of fluorescent control [6] 0.0281% [at 18.6 µM] | fluorescence, % of fluorescein control [7] -0.0438% [at 18.6 µM] | fluorescence, % of fluorescent control [8] -0.0587% [at 18.6 µM] | Potency [9] | Potency [12] | outcome [16] | outcome [17]
active: Potency [10] 4.03 µM | Potency [11] 9.02 µM | Potency [14] 7.17 µM | Potency [18] 9.02 µM

O=C1C[C@@H]2OCC=C3CN4CC[C@]56c7ccccc7N1[C@H]5[C@H]2[C@H]3C[C@H]46
inactive and 26.6 µM (active): Potency [11]
inactive: outcome [1] | Potency [2] | outcome [3] | outcome [4] | outcome [5] | Potency [6] | Potency [7] | Potency [8] | Potency [9] | Potency [12] | Potency [13]
active: Potency [10] 26.6 µM
inactive and 29.8 µM (active): Potency [14]

Cc1nn(-c2cc(NS(C)(=O)=O)c(Cl)cc2Cl)c(=O)n1C(F)F
inactive: outcome [1] | Potency [2] | outcome [3] | outcome [4] | outcome [5] | Potency [6] | Potency [7] | Potency [8] | Potency [9] | Potency [10] | Potency [11] | Potency [14] | Potency [12] | outcome [17] | Potency [13] | Potency [18]

Brc1ccc(Oc2ccc(Br)cc2Br)c(Br)c1
inactive: outcome [1] | Potency [2] | outcome [3] | outcome [4] | outcome [5] | Potency [6] | Potency [7] | Potency [8] | Potency [9] | Potency [10] | Potency [11] | Potency [14] | Potency [12] | Potency [13]

O=C(N[C@H]1N=C(c2ccccc2F)c2cccc3c2N(CC3)C1=O)c1cc2ccccc2[nH]1
active: Potency [14] 29.8 µM
inactive: outcome [1] | Potency [2] | outcome [3] | outcome [4] | outcome [5] | Potency [6] | Potency [7] | Potency [8] | Potency [9] | Potency [11] | Potency [12]

O=[N+]([O-])c1ccccc1-c1ccccc1
inactive: outcome [1] | Potency [2] | outcome [3] | outcome [4] | outcome [5] | Potency [6] | Potency [7] | Potency [8] | Potency [9] | Potency [10] | Potency [11] | Potency [14] | Potency [12] | Potency [13]

COP(=O)(OC)O/C(=C\Cl)c1cc(Cl)c(Cl)cc1Cl
inactive: outcome [1] | Potency [2] | outcome [3] | outcome [4] | outcome [5] | Potency [6] | Potency [7] | Potency [8] | Potency [9] | outcome [16] | outcome [17] | Potency [13]
active: Potency [10] 17.2 µM | Potency [11] 30.6 µM | Potency [14] 17.2 µM | Potency [15] 21.9 µM | Potency [18] 54.5 µM

CCCCCCC[CH2][Sn]([Cl])([Cl])[CH2]CCCCCCC
active: Potency [9] 54.9 µM | Potency [15] 21.9 µM
inactive: outcome [1] | Potency [2] | outcome [3] | outcome [4] | outcome [5] | Potency [6] | Potency [7] | Potency [8] | Potency [10] | Potency [11] | Potency [14] | Potency [12] | outcome [17] | Potency [13] | Potency [18]

CN=C=O
inactive: outcome [1] | Potency [2] | outcome [3] | outcome [4] | outcome [5] | Potency [6] | Potency [7] | Potency [8] | Potency [9] | Potency [10] | Potency [11] | Potency [14] | Potency [12] | Potency [13]

N#Cc1sc2c(=O)c3ccccc3c(=O)c=2sc1C#N
active: Potency [9] 0.49 µM | Potency [10] 1.37 µM | Potency [11] 0.433 µM | Potency [14] 0.77 µM | Potency [12] 13.8 µM | Potency [15] 9.77 µM | Potency [13] 1.37 µM | Potency [18] 0.306 µM
inactive: outcome [1] | Potency [2] | outcome [3] | outcome [4] | outcome [5] | Potency [6] | Potency [7] | Potency [8] | outcome [17]
